Assay results taken from the supplement of paper PMC8728848.
Only a selection was taken, and the strongest signals are over-represented in it overall.

Tests used:
Test in all cases: glycan array binding signal (z-score within array); higher = stronger binding
Settings in all cases: glycan notation: IUPAC condensed, linker removed
[1] = target: Fuc(a1-2)Gal(b1-3)GalNAc(b1-3)Gal(a1-4)Gal(b1-4)Glc
How it was run: (§1)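 Negative Z-scores can be read as non-binding. The Z-score is calculated within each array and then averaged across arrays of one protein sequence at different concentrations or buffers and across linkers. Arrays, 3228 in all, were curated from the Consortium for Functional Glycomics database and kept only where the protein sequence was available.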

[2] = target: Fuc(a1-2)Gal(b1-3)GlcNAc(b1-3)GalNAc
How it was run: as §1

[3] = target: Fuc(a1-2)Gal(b1-3)[Fuc(a1-4)]GlcNAc(b1-2)Man(a1-3)[Fuc(a1-2)Gal(b1-3)[Fuc(a1-4)]GlcNAc(b1-2)Man(a1-6)]Man(b1-4)GlcNAc(b1-4)[Fuc(a1-6)]GlcNAc(b1-4)[Fuc(a1-6)]GlcNAc
How it was run: as §1

[4] = target: Fuc(a1-2)Gal(b1-4)[Fuc(a1-3)]GlcNAc(b1-2)Man(a1-3)[Fuc(a1-2)Gal(b1-4)[Fuc(a1-3)]GlcNAc(b1-2)Man(a1-6)]Man(b1-4)GlcNAc(b1-4)[Fuc(a1-6)]GlcNAc
How it was run: as §1

[5] = target: Fuc(a1-2)[Gal(a1-4)]Gal(b1-4)GlcNAc
How it was run: as §1

[6] = target: Fuc(a1-3)[Gal3S(b1-4)]GlcNAc
How it was run: as §1

Fuc(a1-4)GlcNAc = target: Fuc(a1-4)GlcNAc
How it was run: as §1

[7] = target: Gal(a1-3)Gal(b1-4)[Fuc(a1-3)]GlcNAc
How it was run: as §1

Gal(a1-4)GlcNAc = target: Gal(a1-4)GlcNAc
How it was run: as §1

Gal(b1-3)Gal = target: Gal(b1-3)Gal
How it was run: as §1

Gal(b1-3)GlcNAc(b1-2)Man = target: Gal(b1-3)GlcNAc(b1-2)Man
How it was run: as §1

[8] = target: Gal(b1-3)GlcNAc(b1-3)Gal(b1-4)[Fuc(a1-3)]GlcNAc
How it was run: as §1

[9] = target: Gal(b1-3)GlcNAc(b1-3)Gal(b1-4)[Fuc(a1-3)]GlcNAc(b1-6)[Gal(b1-3)GlcNAc(b1-3)]Gal(b1-4)Glc
How it was run: as §1

Gal(b1-4)Glc = target: Gal(b1-4)Glc
How it was run: as §1

[10] = target: Gal(b1-4)GlcNAc(b1-3)Gal(b1-4)GlcNAc(b1-3)GalNAc
How it was run: as §1

[11] = target: Gal(b1-4)GlcNAc(b1-3)GalNAc
How it was run: as §1

Gal3S(b1-4)GlcNAc = target: Gal3S(b1-4)GlcNAc
How it was run: as §1

[12] = target: Gal3S(b1-4)[Fuc(a1-3)]GlcNAc
How it was run: as §1

GalNAc(a1-3)Gal = target: GalNAc(a1-3)Gal
How it was run: as §1

GalNAc(b1-3)GalNAc = target: GalNAc(b1-3)GalNAc
How it was run: as §1

GalNAc(b1-3)GlcNAc = target: GalNAc(b1-3)GlcNAc
How it was run: as §1

[13] = target: GalNAc3S(b1-4)[Fuc(a1-3)]GlcNAc
How it was run: as §1

[14] = target: GlcNAc(a1-4)Gal(b1-3)GlcNAc
How it was run: as §1

[15] = target: GlcNAc(b1-3)Gal(b1-3)GalNAc
How it was run: as §1

GlcNAc(b1-3)Gal(b1-4)Glc = target: GlcNAc(b1-3)Gal(b1-4)Glc
How it was run: as §1

[16] = target: GlcNAc(b1-3)Gal(b1-4)GlcNAc(b1-2)Man(a1-3)[GlcNAc(b1-3)Gal(b1-4)GlcNAc(b1-2)Man(a1-6)]Man(b1-4)GlcNAc(b1-4)[Fuc(a1-6)]GlcNAc
How it was run: as §1

[17] = target: GlcNAc(b1-3)Gal(b1-4)GlcNAc(b1-3)Gal(b1-4)GlcNAc(b1-2)Man(a1-3)[GlcNAc(b1-3)Gal(b1-4)GlcNAc(b1-3)Gal(b1-4)GlcNAc(b1-2)Man(a1-6)]Man(b1-4)GlcNAc(b1-4)[Fuc(a1-6)]GlcNAc
How it was run: as §1

[18] = target: GlcNAc(b1-3)Gal(b1-4)GlcNAc(b1-3)Gal(b1-4)GlcNAc(b1-2)[GlcNAc(b1-3)Gal(b1-4)GlcNAc(b1-3)Gal(b1-4)GlcNAc(b1-6)]Man(a1-6)[GlcNAc(b1-3)Gal(b1-4)GlcNAc(b1-3)Gal(b1-4)GlcNAc(b1-2)Man(a1-3)]Man(b1-4)GlcNAc(b1-4)[Fuc(a1-6)]GlcNAc
How it was run: as §1

[19] = target: GlcNAc(b1-3)Gal(b1-4)GlcNAc(b1-3)Gal(b1-4)GlcNAc(b1-3)Gal(b1-4)GlcNAc(b1-2)Man(a1-3)[GlcNAc(b1-3)Gal(b1-4)GlcNAc(b1-3)Gal(b1-4)GlcNAc(b1-3)Gal(b1-4)GlcNAc(b1-2)Man(a1-6)]Man(b1-4)GlcNAc(b1-4)[Fuc(a1-6)]GlcNAc
How it was run: as §1

[20] = target: GlcNAc(b1-3)Gal(b1-4)GlcNAc(b1-3)Gal(b1-4)GlcNAc(b1-3)Gal(b1-4)GlcNAc(b1-2)[GlcNAc(b1-3)Gal(b1-4)GlcNAc(b1-3)Gal(b1-4)GlcNAc(b1-3)Gal(b1-4)GlcNAc(b1-6)]Man(a1-6)[GlcNAc(b1-3)Gal(b1-4)GlcNAc(b1-3)Gal(b1-4)GlcNAc(b1-3)Gal(b1-4)GlcNAc(b1-2)Man(a1-3)]Man(b1-4)GlcNAc(b1-4)[Fuc(a1-6)]GlcNAc
How it was run: as §1

GlcNAc(b1-3)GalNAc = target: GlcNAc(b1-3)GalNAc
How it was run: as §1

[21] = target: GlcNAc(b1-4)[GlcNAc(b1-6)]GalNAc
How it was run: as §1

GlcNAc(b1-6)GalNAc = target: GlcNAc(b1-6)GalNAc
How it was run: as §1

[22] = target: Man(a1-2)Man(a1-3)[Man(a1-2)Man(a1-6)]Man(a1-6)[Man(a1-2)Man(a1-2)Man(a1-3)]Man
How it was run: as §1

[23] = target: Man(a1-2)Man(a1-6)[Man(a1-3)]Man(a1-6)[Man(a1-2)Man(a1-2)Man(a1-3)]Man(b1-4)GlcNAc(b1-4)GlcNAc
How it was run: as §1

[24] = target: Man(a1-3)[Man(a1-6)]Man(a1-6)[Man(a1-3)]Man(b1-4)GlcNAc(b1-4)GlcNAc
How it was run: as §1

[25] = target: Man(a1-3)[Man(a1-6)]Man(b1-4)GlcNAc(b1-4)GlcNAc
How it was run: as §1

[26] = target: Neu5Ac(a2-3)Gal(b1-3)GlcNAc
How it was run: as §1

[27] = target: Neu5Ac(a2-3)Gal(b1-3)GlcNAc(b1-2)[Neu5Ac(a2-3)Gal(b1-3)GlcNAc(b1-4)]Man(a1-6)[Neu5Ac(a2-3)Gal(b1-3)GlcNAc(b1-2)Man(a1-3)]Man(b1-4)GlcNAc(b1-4)GlcNAc
How it was run: as §1

[28] = target: Neu5Ac(a2-3)Gal(b1-4)GlcNAc(b1-2)Man
How it was run: as §1

[29] = target: Neu5Ac(a2-3)Gal(b1-4)GlcNAc(b1-2)Man(a1-3)[Neu5Ac(a2-6)Gal(b1-4)GlcNAc(b1-2)Man(a1-6)]Man(b1-4)GlcNAc(b1-4)GlcNAc
How it was run: as §1

[30] = target: Neu5Ac(a2-3)Gal(b1-4)GlcNAc(b1-3)Gal(b1-4)GlcNAc(b1-6)[Gal(b1-3)]GalNAc
How it was run: as §1

[31] = target: Neu5Ac(a2-3)Gal(b1-4)GlcNAc(b1-6)[Neu5Ac(a2-3)Gal(b1-3)]GalNAc
How it was run: as §1

[32] = target: Neu5Ac(a2-3)Gal6S(b1-4)[Fuc(a1-3)]GlcNAc
How it was run: as §1

[33] = target: Neu5Ac(a2-6)Gal(b1-4)GlcNAc
How it was run: as §1

[34] = target: Neu5Ac(a2-6)Gal(b1-4)GlcNAc(b1-2)Man(a1-3)[Man(a1-6)]Man(b1-4)GlcNAc(b1-4)GlcNAc
How it was run: as §1

[35] = target: Neu5Ac(a2-6)Gal(b1-4)GlcNAc(b1-2)Man(a1-3)[Neu5Ac(a2-3)Gal(b1-4)GlcNAc(b1-2)Man(a1-6)]Man(b1-4)GlcNAc(b1-4)GlcNAc
How it was run: as §1

[36] = target: Neu5Ac(a2-8)Neu5Ac(a2-3)Gal(b1-3)GalNAc(b1-4)[Neu5Ac(a2-8)Neu5Ac(a2-3)]Gal(b1-4)Glc
How it was run: as §1

[37] = target: Neu5Gc(a2-3)Gal(b1-3)[Fuc(a1-4)]GlcNAc
How it was run: as §1

[38] = target: Neu5Gc(a2-3)Gal(b1-4)GlcNAc
How it was run: as §1

[39] = target: Neu5Gc(a2-3)Gal(b1-4)[Fuc(a1-3)]GlcNAc
How it was run: as §1

B1: LysMD3 (Homo sapiens), Q7Z3D4 (protein)
chain: MAGRHQNRSFPLPGVQSSGQVHAFGNCSDSDILEEDAEVYELRSRGKEKVRRSTSRDRLDDIIVLTKDIQEGDTLNAIALQYCCTVADIKRVNNLISDQDFFALRSIKIPVKKFSSLTETLCPPKGRQTSRHSSVQYSSEQQEILPANDSLAYSDSAGSFLKEVDRDIEQIVKCTDNKRENLNEVVSALTAQQMRFEPDNKNTQRKDPYYGADWGIG
glycan array binding signal (z-score) [1]: 0.086
glycan array binding signal (z-score) [2]: 0.587
glycan array binding signal (z-score) [3]: 0.341
glycan array binding signal (z-score) [4]: 1.97
glycan array binding signal (z-score) [5]: 2.84
glycan array binding signal (z-score) [6]: -0.081
glycan array binding signal (z-score) (Fuc(a1-4)GlcNAc): 0.681
glycan array binding signal (z-score) [7]: 0.873
glycan array binding signal (z-score) (Gal(a1-4)GlcNAc): 0.113
glycan array binding signal (z-score) (Gal(b1-3)Gal): 0.706
glycan array binding signal (z-score) (Gal(b1-3)GlcNAc(b1-2)Man): 1.23
glycan array binding signal (z-score) [8]: 2.15
glycan array binding signal (z-score) [9]: -0.547
glycan array binding signal (z-score) (Gal(b1-4)Glc): -0.555
glycan array binding signal (z-score) [10]: -0.073
glycan array binding signal (z-score) [11]: 0.375
glycan array binding signal (z-score) (Gal3S(b1-4)GlcNAc): -0.699
glycan array binding signal (z-score) [12]: 0.294
glycan array binding signal (z-score) (GalNAc(a1-3)Gal): 0.335
glycan array binding signal (z-score) (GalNAc(b1-3)GalNAc): 1.67
glycan array binding signal (z-score) (GalNAc(b1-3)GlcNAc): 1.85
glycan array binding signal (z-score) [13]: -0.424
glycan array binding signal (z-score) [14]: 0.45
glycan array binding signal (z-score) [15]: 1.5
glycan array binding signal (z-score) (GlcNAc(b1-3)Gal(b1-4)Glc): 0.983
glycan array binding signal (z-score) [16]: 1.83
glycan array binding signal (z-score) [17]: 1.8
glycan array binding signal (z-score) [18]: 1.87
glycan array binding signal (z-score) [19]: 1.68
glycan array binding signal (z-score) [20]: 2.41
glycan array binding signal (z-score) (GlcNAc(b1-3)GalNAc): -0.639
glycan array binding signal (z-score) [21]: 0.46
glycan array binding signal (z-score) (GlcNAc(b1-6)GalNAc): 0.427
glycan array binding signal (z-score) [22]: 0.422
glycan array binding signal (z-score) [23]: -0.445
glycan array binding signal (z-score) [24]: -0.113
glycan array binding signal (z-score) [25]: -0.343
glycan array binding signal (z-score) [26]: -0.413
glycan array binding signal (z-score) [27]: -0.094
glycan array binding signal (z-score) [28]: -0.604
glycan array binding signal (z-score) [29]: 0.582
glycan array binding signal (z-score) [30]: -0.924
glycan array binding signal (z-score) [31]: -0.226
glycan array binding signal (z-score) [32]: -0.291
glycan array binding signal (z-score) [33]: -0.353
glycan array binding signal (z-score) [34]: -1.15
glycan array binding signal (z-score) [35]: -0.438
glycan array binding signal (z-score) [36]: 1.66
glycan array binding signal (z-score) [37]: -0.44
glycan array binding signal (z-score) [38]: -0.032
glycan array binding signal (z-score) [39]: -0.174
